Screening data: PubChem BioAssay, The Scripps Research Institute Molecular Screening Center
PAFAH1B3 FP inh: PAFAH1B3 enzyme inhibitors, primary screen, biochemical, fluorescence polarization, human; Platelet-activating factor acetylhydrolase IB subunit alpha1 (Homo sapiens), Q15102; recombinant PAFAH1B3, FP-rhodamine probe; inhibition, % at 3.39 µM; actives 0.28% (n = 340,000);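 active means inhibition above the screen-wide average of all tested compounds plus 3 SD, cut at about 25% in these data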
Target sequence (Q15102 whole entry, looked up): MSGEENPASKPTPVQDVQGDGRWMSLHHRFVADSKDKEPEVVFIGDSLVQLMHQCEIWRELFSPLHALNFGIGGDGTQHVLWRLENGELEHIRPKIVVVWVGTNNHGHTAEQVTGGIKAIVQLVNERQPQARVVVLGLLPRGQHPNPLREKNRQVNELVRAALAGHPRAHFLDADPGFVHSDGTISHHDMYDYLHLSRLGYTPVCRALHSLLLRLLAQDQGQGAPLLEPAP
PAFAH1B2 inh: PAFAH1B2 enzyme inhibitors, primary screen, biochemical, fluorescence polarization, human. recombinant PAFAH1B2, FP-rhodamine activity probe. inhibition, % at 3.39 µM. actives 1.2% (n = 340,000). AID 492953, 2010;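 active means inhibition above the mean of all tested compounds plus 3 SD, cut at about 24% in these data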
PAFAH2 inh: PAFAH2 enzyme inhibitors, primary screen, biochemical, fluorescence polarization, human. recombinant PAFAH2, FP-rhodamine activity probe. inhibition, % at 3.39 µM. Platelet-activating factor acetylhydrolase 2, cytoplasmic (Homo sapiens), Q99487. actives 0.99% (n = 340,000). AID 492956, 2010;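 active means inhibition above the mean over all tested compounds plus 3 SD, cut at about 30% in these data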;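 further: inhibitors block probe labeling of enzyme so polarization drops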
PKA-R2B activ: activators of PKA-R2B holoenzyme, primary screen, biochemical, fluorescence polarization, Cy5-IP20, human; cAMP-dependent protein kinase catalytic subunit beta (Homo sapiens) + cAMP-dependent …; PKA-R2B holoenzyme dissociation; R2B truncated from residue 108, S112A mutant; 0% DMSO only, 100% 113 µM cGMP; activation, % at 11.4 µM; actives 0.079% (n = 340,000); AID 504700, 2011;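 active means activation above a cutoff set at the mean over all compounds plus 3 SD, cut at about 18% in these data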;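 further: higher means more holoenzyme dissociation and a rise in polarization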
Target sequence (P31323 whole entry, looked up, other chains not shown, the tested form may be a part): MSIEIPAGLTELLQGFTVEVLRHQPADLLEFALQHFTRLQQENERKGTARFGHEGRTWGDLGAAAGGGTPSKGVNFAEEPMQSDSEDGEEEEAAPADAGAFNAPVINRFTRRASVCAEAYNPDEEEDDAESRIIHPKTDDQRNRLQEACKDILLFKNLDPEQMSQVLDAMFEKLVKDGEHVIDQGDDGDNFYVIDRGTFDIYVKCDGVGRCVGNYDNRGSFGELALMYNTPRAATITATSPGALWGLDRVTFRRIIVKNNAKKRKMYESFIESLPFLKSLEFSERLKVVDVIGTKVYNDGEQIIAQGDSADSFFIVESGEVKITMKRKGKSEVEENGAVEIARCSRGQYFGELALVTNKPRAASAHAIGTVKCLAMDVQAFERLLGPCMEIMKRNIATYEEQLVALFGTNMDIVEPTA
PKA-R1A act: activators of PKA-R1A holoenzyme, primary screen, biochemical, fluorescence polarization, Cy5-IP20, bovine R1A, mouse PKAc. actives 0.083% (n = 340,000). AID 504707, 2011. PKA-R1A dissociation; scaled: DMSO 0%, 113 µM cGMP 100%. activation, % at 11.4 µM;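 active means percent activation above the mean of all tested compounds plus 3 SD, cut at about 19% in these data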;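 further: higher means more PKAc released from R1A so a rise in polarization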
pPAFAH inh: pPAFAH enzyme inhibitors, primary screen, biochemical, fluorescence polarization, human; Platelet-activating factor acetylhydrolase (Homo sapiens), Q13093; recombinant pPAFAH, FP-rhodamine probe fluorescence polarization; actives 1.5% (n = 330,000); inhibition, % at 3.39 µM; AID 463082, 2010;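 active means inhibition above the mean inhibition across the screen plus 3 SD, cut at about 25% in these data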;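 further: inhibitors block binding of the rhodamine activity-based probe so polarization drops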
pPAFAH FP conf: pPAFAH (PLA2G7) enzyme inhibitors, confirmation, biochemical, fluorescence polarization, human; actives 72% (n = 2,300); recombinant pPAFAH, FP-Rh probe fluorescence polarization; shares compounds with pPAFAH inh; inhibition, % at 3.39 µM; AID 463230, 2010;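 active means mean inhibition of the triplicate above the hit cutoff set for the earlier primary screen, cut at about 25% in these data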
A number is an active result; – = inactive; · = not tested or not shown. In the library only some 2.6% were active in any assay of this set; here they are far more common.

SMILES	PAFAH1B3 FP inh	PAFAH1B2 inh	PAFAH2 inh	PKA-R2B activ	PKA-R1A act	pPAFAH inh	pPAFAH FP conf
COc1cccc(/C=C/C(=O)N2CC(C)OC(C)C2)c1OC (configuration not stated)	–	–	–	–	–	–	·
O=C(Nc1nccs1)c1cnc2sccn2c1=O	·	·	·	–	–	·	·
COCC1CCN(C(=O)C2CCC(=O)N(C3CCCCCC3)C2)CC1 (configuration not stated)	–	–	–	–	–	·	·
Cc1ccc(C(=O)n2nc(-c3ccccc3)nc2NCc2ccco2)cc1	–	–	–	–	–	74	–
Nc1cc(C(Cl)=C(Cl)Cl)c(S(N)(=O)=O)cc1S(N)(=O)=O	–	–	–	–	–	–	·
COc1ccc(-n2cc(-c3ccccc3)c3c(NCCCN4CCOCC4)ncnc32)cc1	–	–	–	–	–	35	–
Cc1nn(-c2cccc(C(F)(F)F)c2)c(Cl)c1/C=N/Nc1cccc(C(=O)O)c1	–	–	–	–	–	35	35
CC(=O)c1c(OC(=O)c2ccccc2)c2ccccc2n1C	–	–	–	–	–	81	–
CC(C)[C@H](NC(=O)N1CC(=O)Nc2ccccc21)C(=O)N1CCC[C@H]1C(=O)O	–	–	–	–	–	–	·
O=C(O)c1cc(-c2ccco2)nn1-c1cccc(Cl)c1	–	–	–	–	–	39.9	–
COc1cc(C(=O)OCC(=O)NC2CC2)cc(OC)c1OC	–	–	–	–	–	–	·
CCOC(=O)c1ccc(N2C(=O)CC(Sc3ncccn3)C2=O)cc1 (configuration not stated)	–	–	–	–	–	40	–
COc1cc(C(=O)NCCC(=O)NC2CCCCC2)cc(OC)c1OC	–	–	–	–	–	46.9	–
FC(F)(F)C1=NNC(c2ccc3ccccc3c2)=NN1	·	·	·	–	–	·	·
O=C(C[C@@H]1C/C=C\C[C@@H](Cc2ccc(F)cc2)C(=O)OC[C@@H](Cc2ccccc2)NC1=O)N[C@H](CO)Cc1ccccc1	–	–	–	–	–	–	·
Cc1nn(CC(=O)Nc2ccc(N3CCOCC3)cc2)c(C)c1[N+](=O)[O-]	–	–	–	–	–	–	·
Cc1ccc(S(=O)(=O)Nc2cccc(Cl)c2)cc1NC(=O)c1cccnc1	–	–	–	–	–	–	·
Nc1ccc(N2CCN(C(=O)c3ccco3)CC2)cc1	–	–	–	–	–	37.1	–
CC1=C(C(=O)OCCCBr)C(c2ccc3c(c2)OCO3)NC(=O)N1 (configuration not stated)	–	–	–	–	–	43	–
O=C(OCC(=O)N1CCc2ccccc21)c1cc(S(=O)(=O)N2CCOCC2)ccc1F	–	–	–	–	–	·	·
CC(C)(C)[C@H]1COC(=O)CC/C=C\C[C@@H](CC(=O)N[C@H](CO)Cc2ccccc2)C(=O)N1	–	–	–	–	–	–	·
CC(=O)c1ccc(S(=O)(=O)N2CCC(c3nc4ccccc4[nH]3)CC2)cc1	–	–	–	–	–	–	·
Cc1ccc(CN2CCC(C(=O)Nc3ccc(Oc4cccnc4)cc3)CC2)cc1	–	–	–	–	–	·	·
Cc1ccc(C(=O)Nc2ncccc2C)cc1S(=O)(=O)N1CCCCC1	–	–	–	–	–	–	·
CN(CC(=O)Nc1ccc(Cl)cc1)C(=O)c1ccc(-n2cncn2)c([N+](=O)[O-])c1	–	–	–	–	–	71	–
SMILES	PAFAH1B3 FP inh	PAFAH1B2 inh	PAFAH2 inh	PKA-R2B activ	PKA-R1A act	pPAFAH inh	pPAFAH FP conf
C[C@H]1CN([C@@H](C)CO)C(=O)c2cc(C#CC3CCCC3)cnc2O[C@H]1CN(C)C(=O)Cc1ccccn1	·	·	·	–	–	·	·
CCN(CC)C(=O)C1CCN(S(=O)(=O)c2ccc(-n3cnnn3)cc2)CC1	–	–	–	–	–	–	·
CCN(CC)C(=O)[C@H]1CC(CC(=O)NCC23CC4CC(CC(C4)C2)C3)C(=O)N2CCc3c([nH]c4ccc(OC)cc34)[C@]12C (some centres not stated)	–	–	–	–	–	–	·
COC(=O)c1ccc(=O)c2nc3/c(=C/O)c(O)cc(=O)c3[nH]c12	65.6	60.3	81.2	–	–	91.5	91.3
C=CCn1c(N/N=C/c2ccc(O)cc2)nc2ccccc2c1=O	–	–	–	–	–	35.1	–
COc1ccc(-c2noc(N3CCC(C(=O)NCCCN4CC(C)CC(C)C4)CC3)n2)cc1 (configuration not stated)	–	–	–	–	–	–	·
Cc1cc(C)c(NC(=O)COC(=O)C2CCC2)c(Cl)c1	–	–	–	–	–	–	·
Cc1cc(O)c2c(c1O)C(=O)[C@]13C(=C2O)C(=O)[C@@H]2[C@@H](O)[C@H]1[C@@H]1[C@H](O)[C@H]3C(=O)C3=C(O)c4c(O)cc(C)c(O)c4C(=O)[C@]312	37	–	43	–	–	54	–
O=C1C(CSCc2ccccc2)NC(=S)N1c1ccccc1 (configuration not stated)	·	·	·	·	·	37.1	–
O=C(CSC(=S)N1CCCC1)c1ccccc1	–	–	–	–	–	–	·
COc1ccc(S(=O)(=O)/N=C2/NC(=O)/C(=C\c3ccco3)S2)cc1	–	–	–	–	–	35	–
COc1ccccc1C(=O)NNC(=O)C1CCCO1 (configuration not stated)	–	–	–	–	–	–	·
CN(C)c1ccc(N/C=C/C(=O)c2ccccc2)cc1	–	–	–	–	–	39	–
COc1ccccc1NC(=O)c1cc2cc(Br)ccc2cc1O	29	–	–	–	–	42	45
Cc1ccc(NC(=O)C2CCCN2C(=O)OC(C)(C)C)cc1C (configuration not stated)	–	–	–	–	–	–	·
COc1ccc(CCN=C(N)NS(=O)(=O)c2ccccc2)cc1	–	–	–	–	–	–	·
FC(F)C(F)(F)C(F)(F)C(F)(F)c1cc(-c2ccccc2)n[nH]1	–	–	–	–	–	56	50
COc1ccc(C)cc1NC(=O)NNC(=O)c1cc2ccccc2cc1O	34	–	–	–	–	48	52
NCC(=O)Nc1ccc(Br)cc1	–	–	–	–	–	–	·
